Bioassay records (PubChem BioAssay)
A selection: hits, their analogues and other compounds. The true share with any hit is near 3.5%.
TEAD-YAP inh: TEAD-YAP interaction inhibition, primary screen, TEAD-YAP interaction inhibitor project, luminescence, HEK-TIYL cells; inhibition, % at 9.12 µM; hit rate 1.4% among 640,000; TEAD-Gal4/YAP UAS-luciferase luminescence; in the data active means inhibition above about 32%;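 further: 0% = median of test compound wells and 100% = reference inhibitor wells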
FBW7 act: FBW7 E3 ligase activators, primary screen, biochemical, AlphaScreen, human. normalized activity (activation), % at 26.1 µM. F-box/WD repeat-containing protein 7 (Homo sapiens), Q969H0. AlphaScreen FBW7–phospho-cyclin E peptide binding, activator screen. AID 1259310, 2017. hit rate 0.13% among 650,000; in the data active means normalized activity above about 1.9%;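 further: purified mutant Fbw7 with reduced substrate affinity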
GPR151 ag: activators of human GPR151, primary screen, cell-based, PathHunter beta-arrestin, luminescence. AID 1508602, 2020. activation, % at 11.2 µM. PathHunter beta-arrestin GPR151 cells. hit rate 1% among 650,000; in the data active means activation above about 4.9%;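 further: 0% = median of compound wells and 100% = cells with positive control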
MITF inh: MITF inhibitors, primary screen, biochemical, AlphaScreen, human; AID 1259374, 2018; inhibition, % at 2.6 µM; hit rate 0.91% among 650,000; AlphaScreen MITF homodimerization, bead proximity signal; Microphthalmia-associated transcription factor (Homo sapiens), O75030; in the data active means inhibition above about 50%;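 further: 0% = vehicle wells with protein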
Target sequence (O75030 whole entry, looked up): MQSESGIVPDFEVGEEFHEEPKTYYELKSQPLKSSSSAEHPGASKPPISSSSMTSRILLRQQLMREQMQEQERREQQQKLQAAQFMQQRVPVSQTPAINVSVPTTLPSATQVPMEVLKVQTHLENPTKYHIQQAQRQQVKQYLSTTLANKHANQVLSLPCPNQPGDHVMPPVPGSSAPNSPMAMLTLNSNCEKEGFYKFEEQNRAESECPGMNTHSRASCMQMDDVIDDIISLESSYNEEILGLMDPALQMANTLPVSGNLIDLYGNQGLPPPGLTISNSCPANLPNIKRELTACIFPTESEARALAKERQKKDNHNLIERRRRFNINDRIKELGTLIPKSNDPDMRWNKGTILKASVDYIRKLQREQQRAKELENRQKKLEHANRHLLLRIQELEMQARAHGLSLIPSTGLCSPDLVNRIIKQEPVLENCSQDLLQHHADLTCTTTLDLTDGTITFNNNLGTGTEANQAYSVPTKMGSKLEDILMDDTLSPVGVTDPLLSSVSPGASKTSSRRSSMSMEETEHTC
MITF inh conf: MITF inhibitors, retest of hits, confirmation, biochemical, AlphaScreen, triplicate | shares compounds with MITF inh | AlphaScreen MITF homodimerization, biotin/His-MITF beads | inhibition, % at 2.6 µM | hit rate 16% among 4,700;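 active means inhibition above a cutoff derived from the DMSO control wells, cut at about 28% in these data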;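 further: 0% = MITF dimer wells with DMSO only; inhibitors lower the bead chemiluminescence by keeping MITF from dimerizing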
AlphaScreen DR: AlphaScreen optical interference compounds, dose response, counter-screen, biochemical, HTS; shares compounds with MITF inh; AlphaScreen optical interference counterscreen, cell-free; IC50, µM; hit rate 6% among 480; AID 1259373, 2018; call rule not given here
AS interf ctr: AlphaScreen optical interference compounds, counter-screen for MITF inhibitor project, biochemical, triplicate; hit rate 7.6% among 4,700; inhibition, % at 2.6 µM; LysRS AlphaScreen counterscreen, signal interference; shares compounds with MITF inh;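 active means inhibition above a cutoff derived from the DMSO control wells, cut at about 30% in these data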
* marks the source's active call; other numbers are inactive results; x = no result given.

SMILES	TEAD-YAP inh	FBW7 act	GPR151 ag	MITF inh	MITF inh conf	AS interf ctr	others
CN(C)CCNCC(=O)Nc1ccc(CN2CCCCC2)cc1	3	0	0	94*	9	16
O=C(C1CCCN(Cc2cccc([N+](=O)[O-])c2)C1)N1CCc2ccccc2C1 (stereo not given)	8	0	0	51*	9	17
O=S(=O)(c1ccccc1)N1CCN(CC(O)COCc2ccco2)CC1 (stereo not given)	1	0	-2	94*	17	1
CN(C)C1(CNCC(=O)Nc2ccc(F)cc2)CCCCC1	3	0	0	80*	-11	-2
O=C(NCc1cccs1)c1nn2c(C(F)(F)F)cc(-c3ccco3)nc2c1Br	-4	0	-1	78*	5	20
COc1ccccc1NC(=O)CN1CCC(c2nc3ccc(C)cc3[nH]2)CC1	-17	0	0	-18	x	x
C/C(=C\CO)CC[C@H](C)CCC[C@H](C)CCCC(C)C	-24	0	2	105*	0	-3
COC(=O)CSC1=C(C#N)C(c2ccc(Cl)cc2)CC(=O)N1 (stereo not given)	-9	0	-1	5	x	x
CCOc1ccccc1/C=N\NC(=O)CCn1cnc2ccccc21	2	0	1	5	x	x
CCOc1ccc(/C=c2\sc3nc(=O)c(C)nn3c2=O)cc1OC	16	0	0	8	x	x
O=C1N/C(=C/c2cccn2-c2ccccc2)C(=O)N1Cc1ccccc1F	13	0	-1	55*	3	0
CCOC(=O)C1=C(N)n2c(s/c(=C/c3ccccc3)c2=O)=C(C(=O)OCC)C1c1ccccc1 (stereo not given)	-9	0	-2	-6	x	x
Cc1cc(Cl)cc(C)c1OCCOCCNC(C)(C)C	3	0	0	67*	-11	-9
CCCCN(c1ccccc1C(=O)O)S(=O)(=O)c1ccc2c(c1)n(C)c(=O)n2C	-7	0	-1	5	x	x
Cc1cc(OCC(=O)NCc2nc(-c3ccccc3)no2)cc(C)c1Cl	-7	0	3	-1	x	x
COc1ccc2nc(Nc3nc4c(s3)CC(C)CC4)sc2c1 (stereo not given)	-20	1	-1	-1	x	x
O=C(C1CCN(Cc2cccnc2)CC1)N1CCN(C/C=C/c2ccccc2)CC1	16	0	1	58*	9	9
COC(=O)C1=C(C)N(C)C(=O)NC1c1ccccc1OC (stereo not given)	9	1	1	11	x	x
COc1ccc(CN2CCN(Cc3cccc(F)c3)CC2)c(OC)c1	-2	1	-2	85*	4	14
COc1ccc(-c2cc3ccccc3n2CC(O)CNCCO)cc1 (stereo not given)	11	0	-1	53*	3	-2
O=C(c1ccccc1F)N1CCN(Cc2ccccc2Br)CC1	1	0	0	54*	9	13
COc1ccc(C(=O)N2CCN(C3CCC(c4ccccc4)CC3)CC2)cc1 (stereo not given)	3	0	-1	56*	14	16
CCOc1ccccc1N1CCN(C(=O)C2CCN(Cc3cccs3)CC2)CC1	3	0	1	51*	11	17
Cc1cccc(NCc2ccc(O)c3ncccc23)n1	6	-1	0	74*	53*	91*
CCCCN1C(=O)NC(=O)/C(=C\c2cc(OC)c(O)c(OC)c2)C1=O	4	-1	0	8	x	x
Cc1ccc(-c2c(N3CCN(c4ccccc4F)CC3)c(=O)c2=O)cc1	0	0	3	-10	x	x
O=C(Nc1nnc(-c2cccc([N+](=O)[O-])c2)o1)C(c1ccccc1)c1ccccc1	1	0	-1	8	x	x
Cc1ccc(NC(=O)C2(N3C(=O)CC3c3ccco3)CCCCC2)cc1 (stereo not given)	-5	0	1	68*	1	17
O=c1c2sc3ccc([N+](=O)[O-])cc3c2[nH]c(=S)n1Cc1cccnc1	6	0	0	3	x	x
COc1ccc(-c2cc(C(F)(F)F)nc(-n3cnc([N+](=O)[O-])c3)n2)cc1OC	6	0	0	6	x	x
